{
  "source": "PubChem BioAssay",
  "data": [
    {"assay": "blockers of polyQ-driven CASP3 activation – cell-based (AID 1583)", "conditions": "polyglutamine-induced caspase-3 activation, cell assay; stronger effect = higher value;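 tested at 10 µM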", "units": {"inhibition": "%"}, "values": [
      {"smiles": "CC(=O)OCC(=O)[C@@]1(O)[C@H](C)CC2C3CCC4=CC(=O)C=C[C@]4(C)[C@@]3(F)[C@@H](O)C[C@@]21C", "note": "(stereo not given in full)", "inhibition": 52.6},
      {"smiles": "Nc1ccn(C2O[C@H](CO)[C@@H](O)[C@H]2O)c(=O)n1", "note": "(stereo not given in full)", "inhibition": 22},
      {"smiles": "C=C(C)[C@H]1CC=C(C(=O)O)CC1", "inhibition": 10.7},
      {"smiles": "NC(COCc1ccccc1)C(=O)O", "note": "(stereo not given)", "inhibition": 2.09},
      {"smiles": "CC1(C)C2CC[C@]3(C)C(C(=O)C=C4[C@H]5C[C@@](C)(C(=O)O)CC[C@]5(C)CC[C@]43C)[C@@]2(C)CC[C@@H]1O", "note": "(stereo not given in full)", "inhibition": -22.8},
      {"smiles": "CC1(C)C2CC[C@]3(C)C(C(=O)C=C4[C@@H]5C[C@@](C)(C(=O)O)CC[C@]5(C)CC[C@]43C)[C@@]2(C)CC[C@@H]1O", "note": "(stereo not given in full)", "inhibition": 22.2},
      {"smiles": "COc1ccc([C@@H]2CC(=O)c3c(O)cc(O[C@@H]4O[C@H](CO[C@H]5O[C@@H](C)[C@H](O)[C@@H](O)[C@H]5O)[C@@H](O)[C@H](O)[C@H]4O)cc3O2)cc1O", "inhibition": 12.3},
      {"smiles": "CC(=O)[C@@]1(O)CCC2C3C=C(Cl)C4=CC(=O)[C@@H]5CC5[C@]4(C)C3CC[C@@]21C", "note": "(stereo not given in full)", "inhibition": 39.2},
      {"smiles": "CC(C)(C)NC[C@@H](O)COc1nsnc1N1CCOCC1", "inhibition": 6.36},
      {"smiles": "CC(C)CC(NC(=O)CCN)C(=O)O", "note": "(stereo not given)", "inhibition": 1.74},
      {"smiles": "CC[C@H](C)C(=O)O[C@H]1CCC=C2C=C[C@H](C)C(CCC3C[C@@H](O)CC(=O)O3)[C@H]21", "note": "(stereo not given in full)", "inhibition": -3.44},
      {"smiles": "NC[C@H]1O[C@H](O[C@H]2C(O[C@@H]3O[C@H](CO)[C@@H](O)[C@H]3O)[C@@H](O)[C@H](N)C[C@@H]2N)[C@H](N)[C@@H](O)[C@@H]1O", "note": "(stereo not given in full)", "inhibition": -18.6},
      {"smiles": "CC1=C2C(=CO[C@H](C)[C@H]2C)C(=O)C(C(=O)O)=C1O", "inhibition": 1.38},
      {"smiles": "CC(=O)Oc1ccc2c(c1)CCC1C2CC[C@@]2(C)C1CC[C@@H]2OC(C)=O", "note": "(stereo not given in full)", "inhibition": 10.6},
      {"smiles": "C1CCN2C[C@H]3C[C@H](CN4CCCC[C@@H]34)[C@H]2C1", "inhibition": -43.7},
      {"smiles": "CC1CCC2(OC1)OC1CC3C4CC[C@H]5C[C@@H](O)CC[C@]5(C)C4CC(=O)[C@]3(C)C1C2C", "note": "(stereo not given in full)", "inhibition": 11.6},
      {"smiles": "CCCC(=O)Nc1ncnc2c1ncn2C1O[C@@H]2COP(=O)(O)O[C@H]2[C@H]1OC(=O)CCC", "note": "(stereo not given in full)", "inhibition": -71.1},
      {"smiles": "CC(=O)O[C@@H]1CC2C(C)(C)C(=O)C=C[C@]2(C)C2CC[C@@]3(C)[C@H](c4ccoc4)OC(=O)[C@H]4O[C@]43[C@@]21C", "note": "(stereo not given in full)", "inhibition": -6.23},
      {"smiles": "CC(=O)N[C@@H]1[C@@H](C(O)[C@H](O)CO)O[C@](O)(C(=O)O)C[C@@H]1O", "note": "(stereo not given in full)", "inhibition": 7.5},
      {"smiles": "CC(C)Oc1ccc2c(=O)cc(-c3ccccc3)oc2c1", "inhibition": 19.6},
      {"smiles": "COc1ccc(-c2cc(=O)c3c(O)cc(O[C@@H]4O[C@H](CO[C@H]5O[C@H](C)[C@@H](O)[C@H](O)[C@@H]5O)[C@@H](O)[C@H](O)[C@H]4O)cc3o2)cc1O", "inhibition": 25.9},
      {"smiles": "C[N+]1(C)C2CC(OC(=O)[C@@H](CO)c3ccccc3)CC1C1OC12", "note": "(stereo not given in full)", "inhibition": 17.7},
      {"smiles": "COC1=CC(C)[C@@H]2C[C@H]3OC(=O)C[C@H]4C(C)=C(OC)C(=O)C([C@@]34C)[C@@]2(C)C1=O", "note": "(stereo not given in full)", "inhibition": 22.5},
      {"smiles": "NC(Cc1ccc(F)cc1)C(=O)O", "note": "(stereo not given)", "inhibition": 10.4},
      {"smiles": "COC(=O)C(N)CS", "note": "(stereo not given)", "inhibition": -5.77}
    ]},
    {"assay": "yeast 75Q aggregation reduction – 75Q-TubU reporter (AID 1593)", "conditions": "Yeast 75Q polyglutamine aggregation reporter", "values": [
      {"smiles": "CC(=O)OCC(=O)[C@@]1(O)[C@H](C)CC2C3CCC4=CC(=O)C=C[C@]4(C)[C@@]3(F)[C@@H](O)C[C@@]21C", "note": "(stereo not given in full)", "score": 0.99},
      {"smiles": "Nc1ccn(C2O[C@H](CO)[C@@H](O)[C@H]2O)c(=O)n1", "note": "(stereo not given in full)", "score": 1.09},
      {"smiles": "C=C(C)[C@H]1CC=C(C(=O)O)CC1", "score": 0.26},
      {"smiles": "NC(COCc1ccccc1)C(=O)O", "note": "(stereo not given)", "score": 1.43},
      {"smiles": "CC1(C)C2CC[C@]3(C)C(C(=O)C=C4[C@H]5C[C@@](C)(C(=O)O)CC[C@]5(C)CC[C@]43C)[C@@]2(C)CC[C@@H]1O", "note": "(stereo not given in full)", "score": 2.14},
      {"smiles": "CC1(C)C2CC[C@]3(C)C(C(=O)C=C4[C@@H]5C[C@@](C)(C(=O)O)CC[C@]5(C)CC[C@]43C)[C@@]2(C)CC[C@@H]1O", "note": "(stereo not given in full)", "score": 2.09},
      {"smiles": "COc1ccc([C@@H]2CC(=O)c3c(O)cc(O[C@@H]4O[C@H](CO[C@H]5O[C@@H](C)[C@H](O)[C@@H](O)[C@H]5O)[C@@H](O)[C@H](O)[C@H]4O)cc3O2)cc1O", "score": 1.13},
      {"smiles": "CC(=O)[C@@]1(O)CCC2C3C=C(Cl)C4=CC(=O)[C@@H]5CC5[C@]4(C)C3CC[C@@]21C", "note": "(stereo not given in full)", "score": 0.81},
      {"smiles": "CC(C)(C)NC[C@@H](O)COc1nsnc1N1CCOCC1", "score": 1.66},
      {"smiles": "CC(C)CC(NC(=O)CCN)C(=O)O", "note": "(stereo not given)", "score": 1.04},
      {"smiles": "CC[C@H](C)C(=O)O[C@H]1CCC=C2C=C[C@H](C)C(CCC3C[C@@H](O)CC(=O)O3)[C@H]21", "note": "(stereo not given in full)", "score": 0.88},
      {"smiles": "NC[C@H]1O[C@H](O[C@H]2C(O[C@@H]3O[C@H](CO)[C@@H](O)[C@H]3O)[C@@H](O)[C@H](N)C[C@@H]2N)[C@H](N)[C@@H](O)[C@@H]1O", "note": "(stereo not given in full)", "score": 1.41},
      {"smiles": "CC1=C2C(=CO[C@H](C)[C@H]2C)C(=O)C(C(=O)O)=C1O", "score": 0.74},
      {"smiles": "CC(=O)Oc1ccc2c(c1)CCC1C2CC[C@@]2(C)C1CC[C@@H]2OC(C)=O", "note": "(stereo not given in full)", "score": -0.45},
      {"smiles": "C1CCN2C[C@H]3C[C@H](CN4CCCC[C@@H]34)[C@H]2C1", "score": 1.18},
      {"smiles": "CC1CCC2(OC1)OC1CC3C4CC[C@H]5C[C@@H](O)CC[C@]5(C)C4CC(=O)[C@]3(C)C1C2C", "note": "(stereo not given in full)", "score": 1.42},
      {"smiles": "CCCC(=O)Nc1ncnc2c1ncn2C1O[C@@H]2COP(=O)(O)O[C@H]2[C@H]1OC(=O)CCC", "note": "(stereo not given in full)", "score": 1.26},
      {"smiles": "CC(=O)O[C@@H]1CC2C(C)(C)C(=O)C=C[C@]2(C)C2CC[C@@]3(C)[C@H](c4ccoc4)OC(=O)[C@H]4O[C@]43[C@@]21C", "note": "(stereo not given in full)", "score": 0.97},
      {"smiles": "CC(=O)N[C@@H]1[C@@H](C(O)[C@H](O)CO)O[C@](O)(C(=O)O)C[C@@H]1O", "note": "(stereo not given in full)", "score": 1.07},
      {"smiles": "CC(C)Oc1ccc2c(=O)cc(-c3ccccc3)oc2c1", "score": 0.68},
      {"smiles": "COc1ccc(-c2cc(=O)c3c(O)cc(O[C@@H]4O[C@H](CO[C@H]5O[C@H](C)[C@@H](O)[C@H](O)[C@@H]5O)[C@@H](O)[C@H](O)[C@H]4O)cc3o2)cc1O", "score": 2.29},
      {"smiles": "C[N+]1(C)C2CC(OC(=O)[C@@H](CO)c3ccccc3)CC1C1OC12", "note": "(stereo not given in full)", "score": 1.45},
      {"smiles": "COC1=CC(C)[C@@H]2C[C@H]3OC(=O)C[C@H]4C(C)=C(OC)C(=O)C([C@@]34C)[C@@]2(C)C1=O", "note": "(stereo not given in full)", "score": 1.3},
      {"smiles": "NC(Cc1ccc(F)cc1)C(=O)O", "note": "(stereo not given)", "score": 1.23},
      {"smiles": "COC(=O)C(N)CS", "note": "(stereo not given)", "score": 1.37}
    ]}
  ]
}
